Records with an inconclusive call do not appear. Entries that show only a call come without a potency. The source made the active and inactive calls. The call rests on the fitted dose curve; in most records, active means well fitted activation curve with a large enough effect in the repeat runs; inconclusive means weak or mixed curves, or effect the other way; inactive means no such curve, though single readings can be large or run the other way.
Experiment: qHTS assay to identify small molecule agonists of the retinoic acid receptor (RAR) signaling pathway (AID 1159553)
Settings: C3RL4 RARE luciferase reporter, agonist, 6 h; series mostly up to 73.3 µM
Summary of the method: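 In this cell-based screen, 1,000 C3RL4 cells per well were cultured overnight, dosed with test chemicals in DMSO for 6 hr, and assessed for RARE luciferase luminescence.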

Row | Compound | Potency
1 | Cc1c(Cl)cccc1[N+](=O)[O-] | inactive
2 | CC(=O)c1ccc(Cl)c(Cl)c1Cl | inactive
3 | CCN(CC)CC(=O)OCC(=O)[C@@]1(O)CC[C@H]2[C@@H]3CCC4=CC(=O)CC[C@]4(C)[C@H]3[C@@H](O)C[C@@]21C | inactive
